Drawing on PubChem BioAssay (NCI), this text covers growth for 13 compounds.

The panel holds about 83,000 compounds, 20% with a hit somewhere; the sample as a whole holds those more often.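 The test compound was applied at a single concentration to cells in 96-well plates for 48 hours, and percent growth was recorded.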 Values without a mark were called inactive. Calls of active or inactive are those of the source. How the source made its calls: active means growth percent below 10; inactive means the rest.

What all share (experiment): NCI-60 one-dose screen, 48 h (100 = growth as untreated, 0 = no growth, -100 = all killed)
Common to all, as to details: 10 µM

Test [1] relates to HCT-15 colon.
Test [2] has as its system HT29 colon.
Test [3] relates to SNB-75 CNS.
Test [4] has as its system SNB-19 CNS.
Test [5] has as its system U251 CNS.
Test [6] concerns PC-3 prostate.
Test [7] relates to SK-MEL-5 melanoma.
Test [8] relates to UACC-62 melanoma.
The subject of test [9] is LOX IMVI melanoma.
Test [10] concerns SK-MEL-28 melanoma.

Regarding `CNC(=O)c1cn2c3c(c(N4CCN(C)CC4)c(F)cc3c1=O)OC[C@@H]2C`, the growth is 102% in test [1]; 96.2% in [2]; 84.1% in test [3]; 106% in test [4]; 99.5% in [5]; 96.2% in [6]. Also, the growth in test [7] was 101%; in [8], 103%; in [9], 94.8%; in test [10], 108%.

Regarding `COc1ccc(Cl)cc1Nc1nc(C(F)(F)F)ccc1C(=O)N/N=C/c1cc(OC)c(OC)c(OC)c1`, the growth is 23.7% in test [1]; 32% in [2]; 32.6% in [3]; 38.9% in [4]; 16.3% in [5]; 6.2% (active) in test [6]. Besides, the growth is 18.8% in test [7], -48% (active) in test [8], -61.5% (active) in [9] and 30.2% in test [10].

On to `COc1cc(NC(=O)Nc2cnc(Nc3ccc(N4CCOCC4)cc3)nc2Oc2cccc(OC)c2)cc(OC)c1`, for which the growth is 81.9% in [1]; 37.2% in test [2]; 9.13% (active) in test [3]; 66.6% in test [4]; 22% in [5]; 47.5% in test [6]. Also, the growth in [7] was -19.9% (active); in test [8] it was 22.8%; in test [9] it was 33.3%; in [10], 32.2%.

For the compound `O=C(CCCSc1nc(-c2ccccc2)cc(-c2ccc(Cl)cc2)n1)NO`, the growth is 18.5% in test [1]; 20.3% in test [2]; 5.53% (active) in [3]; 20.1% in test [4]; 16.8% in test [5]; 20.6% in test [6]. Besides, the growth in [7] was -27.7% (active); in test [8], -15.3% (active); in test [9], -3.49% (active); in test [10] it was 30.9%.

`COc1cc2c(Nc3ccc(S(N)(=O)=O)cc3)ncnc2c(OC)c1OC`: the growth in test [1] is 98%; in [2] it was 105%; in test [3] it was 89.5%; in test [4] it was 93.5%; in test [5] it was 96.9%; in test [6], 84.7%. The growth in [7] is 91.4%; in [8] it was 97.4%; in [9] it was 99.9%; in [10], 98.7%.

Turning to `COc1cc(-c2csc(NC(=O)Nc3ccc(Cl)c(C(F)(F)F)c3)n2)cc(OC)c1OC`, the growth in [1] is 10.5%; in test [2] it was 4.27% (active); in test [3], -7.01% (active); in test [4], 13.2%; in test [5], -9.73% (active); in test [6], -0.311% (active). The growth in [7] is -79.9% (active); in [8] it was 1.56% (active); in test [9], -19.2% (active); in test [10] it was 15.3%.

Take `CCOC(=O)N/N=C/c1ccc(OC)c(OC)c1`: the growth in test [1] was 110%; in test [2], 104%; in test [3], 106%; in test [4], 104%; in test [5] it was 100%; in test [6], 104%. Besides, the growth is 101% in [7], 98.7% in [8], 102% in test [9] and 107% in test [10].

As for `O=C1c2ccccc2C(=O)c2c1ccc(C(Br)Br)c2Cl`, the growth is 44% in test [1]; 52.5% in test [2]; 91.4% in test [3]; 42.9% in [4]; -26% (active) in [5]; 40.5% in test [6]. The growth in test [7] was 74%; in test [8], 47.2%; in test [9], -84.4% (active); in [10], 92.3%.

For the compound `CCn1c(SCCc2ccccc2)nnc1-c1nn(-c2ccc(Cl)cc2Cl)c(-c2ccc(Cl)cc2)c1C`, the growth is 45.6% in test [1]; 67.2% in test [2]; 90.7% in test [3]; 76.7% in test [4]; 54.7% in test [5]; 39.8% in test [6]. The growth in test [7] is 74.3%; in [8], 68.6%; in test [9], 63.8%; in test [10] it was 79.2%.

Regarding `CC(C)N(CCOc1cccc(-c2nc3sccn3c2-c2ccnc(S(C)(=O)=O)n2)c1)C(C)C`, the growth in [1] is 81.8%; in test [2], 54.5%; in test [3] it was 78%; in test [4] it was 101%; in test [5], 83.8%; in test [6] it was 72.7%. Moreover, the growth was 3.97% (active) in test [7], 84.1% in [8], 84.3% in test [9] and 99.3% in test [10].

On to `CC[C@@H]1NC(=O)[C@H]([C@H](O)[C@H](C)C/C=C/c2ccc(CN3C(=O)CCCC3=O)cc2)N(C)C(=O)[C@H](C(C)C)N(C)C(=O)[C@H](CC(C)C)N(C)C(=O)[C@H](CC(C)C)N(C)C(=O)[C@@H](C)NC(=O)[C@H](C)NC(=O)[C@H](CC(C)C)N(C)C(=O)[C@H](C(C)C)NC(=O)[C@H](CC(C)C)N(C)C(=O)CN(C)C1=O`, for which the growth in test [1] was 19.5%; in [2], -24.8% (active); in test [3], 56.7%; in test [4], 60.7%; in [5] it was 60.2%; in test [6] it was 37.3%. The growth was 23.2% in [7], 59.4% in test [8], 1.01% (active) in [9] and 46.3% in test [10].

Consider `O=C(N/N=C/c1ccc(Cl)cc1)c1ccc(Cc2n[nH]c(=O)c3cccnc23)cc1`, for which the growth in [1] is 97.1%; in test [2], 99.3%; in test [3], 84.5%; in [4], 89%; in [5] it was 103%; in test [6] it was 95.4%. Further, the growth was 100% in test [7], 94.2% in [8], 100% in test [9] and 104% in test [10].

With `CCC(=O)OC1CCC2C3CCC(=O)OC3C(C)(CCC(=O)O)CC12C` (stereo not given), the growth was 24.2% in test [1]; 4.42% (active) in test [2]; -1.91% (active) in test [3]; 62.8% in test [4]; 28.3% in [5]; 31.4% in test [6]. The growth in test [7] is -83.5% (active); in [8] it was 45.9%; in test [9] it was 30.9%; in test [10], 59.8%.
